Data as given in PMC4081100, “A DNA-binding-site landscape and regulatory network analysis for NAC transcription factors in Arabidopsis thaliana”.

Columns and labels:
Test in all cases: universal protein binding microarray (PBM); transcription factors of Arabidopsis thaliana; high values mean tight binding
GST-ANAC092(1-176) = target: T1, GST-ANAC092(1-176) (Arabidopsis thaliana, UniProt Q9FKA0 1-176); settings: protein: recombinant; tags: GST; chain copies: 2; dsDNA, one strand shown
T1 sequence: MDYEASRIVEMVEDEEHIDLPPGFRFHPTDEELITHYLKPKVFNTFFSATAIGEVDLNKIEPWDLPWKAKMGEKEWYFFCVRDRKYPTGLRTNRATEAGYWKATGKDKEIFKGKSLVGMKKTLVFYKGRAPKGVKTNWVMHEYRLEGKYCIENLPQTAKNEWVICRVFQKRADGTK
How it was run: (§1)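 GST-tagged NAC-domain, full-length or DNA-binding-domain proteins were induced in cells, with zinc acetate added for zinc-finger proteins. They were purified on glutathione–Sepharose 4B and quantified by A280 or anti-GST western blot. Each was applied at 200 to 500 nM final, in duplicate, to custom all-10-mer Agilent 4 × 180K arrays made double-stranded by primer extension, with gapped and ungapped 8-mers scored. Binding is the normalised enrichment score (E-score).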

GST-NTL6(1-168) = GST-NTL6(1-168) (Arabidopsis thaliana, UniProt Q9SCK6 1-168); settings: protein: recombinant; tags: GST; chain copies: 2; dsDNA, one strand shown
How it was run: as §1

GST-ANAC019 NAC domain = target: T2, GST-ANAC019 NAC domain (Arabidopsis thaliana, UniProt Q9C932 14-162); settings: protein: recombinant; tags: GST; chain copies: 2; dsDNA, one strand shown
T2 sequence: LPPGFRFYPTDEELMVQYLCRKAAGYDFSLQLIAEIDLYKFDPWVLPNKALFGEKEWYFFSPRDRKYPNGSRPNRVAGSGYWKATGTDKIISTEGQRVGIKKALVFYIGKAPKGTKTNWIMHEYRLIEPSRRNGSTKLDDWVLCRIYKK
How it was run: as §1

GST-NST2(1-184) = target: T3, GST-NST2(1-184) (Arabidopsis thaliana, UniProt Q9M274 1-184); settings: protein: recombinant; tags: GST; chain copies: 2; dsDNA, one strand shown
T3 sequence: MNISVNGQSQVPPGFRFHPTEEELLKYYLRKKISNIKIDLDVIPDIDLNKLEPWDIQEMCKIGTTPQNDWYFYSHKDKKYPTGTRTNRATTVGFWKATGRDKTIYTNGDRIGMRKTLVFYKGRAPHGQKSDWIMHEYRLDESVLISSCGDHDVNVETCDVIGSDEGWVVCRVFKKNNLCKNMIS
How it was run: as §1

GST-NTL8 NAC domain = target: T4, GST-NTL8 NAC domain (Arabidopsis thaliana, UniProt Q9XIN7 14-156); settings: protein: recombinant; tags: GST; chain copies: 2; dsDNA, one strand shown
T4 sequence: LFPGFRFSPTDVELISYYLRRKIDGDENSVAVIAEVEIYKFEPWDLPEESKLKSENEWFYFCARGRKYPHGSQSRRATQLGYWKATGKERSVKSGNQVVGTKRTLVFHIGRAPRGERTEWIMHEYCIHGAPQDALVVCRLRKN
How it was run: as §1

GST-SND1(1-203) = target: T5, GST-SND1(1-203) (Arabidopsis thaliana, UniProt Q9LPI7 1-203); settings: protein: recombinant; tags: GST; chain copies: 2; dsDNA, one strand shown
T5 sequence: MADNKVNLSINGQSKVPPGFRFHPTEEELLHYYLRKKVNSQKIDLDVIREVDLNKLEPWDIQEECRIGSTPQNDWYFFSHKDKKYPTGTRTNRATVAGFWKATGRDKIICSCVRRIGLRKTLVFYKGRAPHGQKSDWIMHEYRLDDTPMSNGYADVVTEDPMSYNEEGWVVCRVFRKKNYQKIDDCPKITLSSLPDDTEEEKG
How it was run: as §1

GST-VND7 NAC domain = target: T6, GST-VND7 NAC domain (Arabidopsis thaliana, UniProt Q9C8W9 9-158); settings: protein: recombinant; tags: GST; chain copies: 2; dsDNA, one strand shown
T6 sequence: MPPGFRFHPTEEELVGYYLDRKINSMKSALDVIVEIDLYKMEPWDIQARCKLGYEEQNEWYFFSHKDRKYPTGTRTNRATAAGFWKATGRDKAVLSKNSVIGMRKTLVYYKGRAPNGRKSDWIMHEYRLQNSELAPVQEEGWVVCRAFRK
How it was run: as §1

[1] = target: T7, GST-ANAC092(1-285) full length (Arabidopsis thaliana, UniProt Q9FKA0 1-285); settings: protein: recombinant; tags: GST; chain copies: 2; dsDNA, one strand shown
T7 sequence: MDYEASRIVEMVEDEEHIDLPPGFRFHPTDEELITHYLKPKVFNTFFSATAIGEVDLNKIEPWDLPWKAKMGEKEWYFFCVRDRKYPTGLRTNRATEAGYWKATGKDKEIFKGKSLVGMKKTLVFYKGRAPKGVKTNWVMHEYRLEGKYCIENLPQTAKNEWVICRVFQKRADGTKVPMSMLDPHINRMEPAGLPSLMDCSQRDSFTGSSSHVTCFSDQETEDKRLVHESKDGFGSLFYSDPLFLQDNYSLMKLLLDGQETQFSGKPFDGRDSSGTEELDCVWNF
How it was run: as §1

GST-WRKY1(266-371) = GST-WRKY1(266-371) (Arabidopsis thaliana, UniProt Q9SI37 266-371); settings: protein: recombinant; tags: GST; dsDNA, one strand shown
How it was run: as §1

GST-ANAC055(1-171) = target: T8, GST-ANAC055(1-171) (Arabidopsis thaliana, UniProt Q9LDY8 1-171); settings: protein: recombinant; tags: GST; chain copies: 2; dsDNA, one strand shown
T8 sequence: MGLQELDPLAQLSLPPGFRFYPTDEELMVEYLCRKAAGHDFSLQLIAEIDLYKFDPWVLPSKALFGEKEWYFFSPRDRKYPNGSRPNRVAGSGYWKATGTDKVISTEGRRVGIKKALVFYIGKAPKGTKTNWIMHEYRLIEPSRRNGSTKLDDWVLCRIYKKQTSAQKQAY
How it was run: as §1

GST-ATAF1 NAC domain = target: T9, GST-ATAF1 NAC domain (Arabidopsis thaliana, UniProt Q39013 7-158); settings: protein: recombinant; tags: GST; chain copies: 2; dsDNA, one strand shown
T9 sequence: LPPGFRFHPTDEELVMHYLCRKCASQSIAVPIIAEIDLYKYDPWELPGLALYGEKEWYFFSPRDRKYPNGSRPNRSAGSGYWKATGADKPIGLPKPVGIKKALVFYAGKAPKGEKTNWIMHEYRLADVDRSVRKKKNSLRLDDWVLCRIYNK
How it was run: as §1

GST-NAP(1-166) = target: T10, GST-NAP(1-166) (Arabidopsis thaliana, UniProt O49255 1-166); settings: protein: recombinant; tags: GST; chain copies: 2; dsDNA, one strand shown
T10 sequence: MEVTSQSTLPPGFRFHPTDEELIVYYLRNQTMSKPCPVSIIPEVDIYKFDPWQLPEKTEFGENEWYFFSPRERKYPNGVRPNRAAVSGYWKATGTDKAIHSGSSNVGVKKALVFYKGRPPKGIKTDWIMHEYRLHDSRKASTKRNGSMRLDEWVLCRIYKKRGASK
How it was run: as §1

GST-NTL6(1-168), sequence (Q9SCK6 1-168): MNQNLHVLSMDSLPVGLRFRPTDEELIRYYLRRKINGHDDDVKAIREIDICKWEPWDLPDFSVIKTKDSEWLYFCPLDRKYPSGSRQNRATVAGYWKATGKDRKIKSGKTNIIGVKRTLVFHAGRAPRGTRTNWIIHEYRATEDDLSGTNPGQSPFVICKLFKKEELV
GST-WRKY1(266-371), sequence (Q9SI37 266-371): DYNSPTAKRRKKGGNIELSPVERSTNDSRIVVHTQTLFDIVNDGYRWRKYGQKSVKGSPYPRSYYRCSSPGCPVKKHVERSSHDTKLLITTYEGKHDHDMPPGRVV

Sequence	binding signal (GST-ANAC092(1-176)) [E-score]	binding signal (GST-NTL6(1-168)) [E-score]	binding signal (GST-ANAC019 NAC domain) [E-score]	binding signal (GST-NST2(1-184)) [E-score]	binding signal (GST-NTL8 NAC domain) [E-score]	binding signal (GST-SND1(1-203)) [E-score]	binding signal (GST-VND7 NAC domain) [E-score]	binding signal [1] [E-score]	binding signal (GST-WRKY1(266-371)) [E-score]	binding signal (GST-ANAC055(1-171)) [E-score]	binding signal (GST-ATAF1 NAC domain) [E-score]	binding signal (GST-NAP(1-166)) [E-score]
GAAGGGAA	0.091	0.227	0.101	0.0954	0.44	0.112	0.0803					
GCGTCAAA				0.052	0.0775	0.0924	0.0799	0.0819	0.409			
CCACGCCA	0.372		0.0852	0.0528		0.141	0.102	0.415		0.0687	0.145	0.0773
ATCGCGTA	0.261			0.211		0.442	0.104	0.404			0.165	0.149
AGGGGAAA	0.191	0.14	0.112		0.412	0.0998	0.132	0.0577				0.101
CCCCACCC	0.209	0.274	0.177	0.182	0.277	0.272	0.171	0.278		0.0515	0.234	
CTTGCTTC	0.288	0.295	0.0507	0.204	0.303	0.403	0.0829	0.368				
AAGCACGC	0.32		0.127	0.0521		0.21	0.0817	0.407			0.121	0.0699
GTCAAACA						0.0891	0.0699	0.11	0.475			
GAAGAAAC	0.203	0.295	0.123	0.197	0.423	0.126	0.0868	0.0911		0.168	0.194	
TGACTTAA		0.342		0.183		0.249	0.089	0.102	0.427		0.107	
ACGCTATC	0.43		0.106	0.303		0.431	0.0789	0.454			0.0721	0.104
CCCCGCCC	0.325	0.319	0.329	0.297	0.372	0.378	0.273	0.343		0.178	0.262	0.0894
GGCGTAAC	0.21			0.129		0.421	0.0835	0.277			0.0594	0.0618
TCGCGTAA	0.283	0.0668		0.259		0.459	0.14	0.385		0.0885	0.141	
TGAAGGAA	0.108	0.379	0.0877	0.197	0.469	0.342	0.0645	0.0772		0.0856	0.0713	
CTTTCCTC	0.0932	0.104	0.0599		0.453	0.147	0.0728			0.0748		
